We go through 18 compounds from PubChem BioAssay (Tox21).

The nature of assay [1]: qHTS assay for small molecule agonists of the p53 signaling pathway (AID 651631; calls by dose curve; also: nearly all actives have a fitted effect of over 15% in size). Conditions: HCT-116 p53RE-bla reporter, beta-lactamase FRET ratio, 16 h; series mostly up to 73.3 µM. The method, boiled down: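 HCT-116 p53RE-bla reporter line, 16 h compound treatment at 37 °C, then fluorescence after 2 h with B/G FRET substrate.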
For orientation: Quantitative high-throughput screening tests each substance at several concentrations.

The nature of assay [2]: qHTS assay for small molecules that induce genotoxicity in human embryonic kidney cells expressing luciferase-tagged ATAD5 (AID 651632). Also: nearly all actives have a fitted effect of over 15% in size. Conditions: HEK293T ATAD5-luciferase induction, 16 h; series mostly up to 83.3 µM. The procedure, abridged:
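Test compounds were delivered by pin tool onto HEK293T reporter cells (2,000/well) expressing ATAD5 fused to luciferase. After 16 hr at 37C, 5% CO2, Amplite was added for 30 min at room temperature and luminescence was measured.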

Assay [3] in a line: qHTS assay for small molecule agonists of the p53 signaling pathway - cell viability (AID 651633; calls by dose curve; also: nearly all actives have a fitted effect of over 30% in size). To be noted: p53RE-bla HCT-116 viability, ATP luminescence, 16 h; series mostly up to 83.3 µM. The method, boiled down:
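Viability counter-read: CellTiter-Glo luminescence (30 min, room temperature) in the same p53RE-bla plates. These plates had been exposed to compounds for 16 h at 37 C.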

Assay [4] is described as follows: qHTS assay for small molecule disruptors of the mitochondrial membrane potential - cell viability (AID 720634; calls by dose curve;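 also: human HepG2 liver cancer cells; nearly all actives have a fitted effect of over 20% in size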). Conditions: HepG2 viability, ATP luminescence (CellTiter-Glo), 1 h; series mostly up to 83.2 µM. The procedure, abridged:
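Same-well counter-screen: following the MMP dye addition, CellTiter-Glo was added to 1 hr compound-treated HepG2 cells and luminescence read after 30 min at room temperature.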

Assay [5] can be described thus: qHTS assay for small molecule disruptors of the mitochondrial membrane potential (AID 720635). Also: potency is read from the fitted curve at half-maximal effect. To be noted: HepG2 mitochondrial membrane potential, Mito-MPS dye ratio; series mostly up to 83.2 µM. The procedure, abridged:
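Mitochondrial membrane potential tracked with Mito-MPS dye, red aggregates (ex 540/em 590 nm) against green monomers (ex 490/em 535 nm). Compound treatment 1 hr at 37C, dye 30 min in HepG2.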

The nature of assay [6]: qHTS assay to test for compound auto fluorescence at 590 nm (red) in HepG2 cells (AID 720674). Conditions: HepG2 autofluorescence, red 540/590 nm, 1 h; series mostly up to 91.3 µM. The procedure, abridged: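 1 hr compound incubation on HepG2 cells, 37 C, 5% CO2; plate read ex 540 nm / em 590 nm; intensities reported as Rose Bengal sodium equivalents.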
Assay [7] is described as follows: qHTS assay to test for compound auto fluorescence at 535 nm (green) in HepG2 cells (AID 720675). To be noted: green autofluorescence 485/535 nm, 1 h; series mostly up to 91.3 µM.
Assay [8] in a line: qHTS assay to test for compound auto fluorescence at 460 nm (blue) in HEK293 cells (AID 720678). To be noted: blue autofluorescence 405/460 nm; series mostly up to 91.3 µM. The method, boiled down:
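Blue-channel (Ex/Em 405/460 nm) intensity measured in HEK293 cultures after overnight compound exposure at 37C; signal expressed relative to triamterene. Cells plated 2,000 per well in 10% dialyzed FBS medium and allowed 4-5 hr to attach.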

Assay [9] can be described thus: qHTS assay to test for compound auto fluorescence at 590 nm (red) in HEK293 cells (AID 720679). To be noted: red autofluorescence 540/590 nm; series mostly up to 91.3 µM. The procedure, abridged:
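Red-channel autofluorescence (Ex/Em 540/590 nm; Rose Bengal sodium reference) was measured after overnight 37C, 5% CO2 exposure of attached HEK293 cells, 2,000 per well in medium with 10% dialyzed FBS.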

A short description of assay [10]: qHTS assay for small molecules that induce genotoxicity in human embryonic kidney cells expressing luciferase-tagged ATAD5 - cell viability (AID 651634; calls by dose curve; also: nearly all actives have a fitted effect of over 25% in size). To be noted: HEK293T ATAD5-luc cells viability, CellTiter-Fluor, 15.5 h; series mostly up to 83.3 µM. The procedure, abridged:
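Quantitative high-throughput format. HEK293T cells expressing ATAD5 fused to luciferase were plated at 2,000 cells/well and treated 15.5 hr with compound versus DMSO. Viability was determined by fluorescent live-cell protease substrate, 30 min at 37C.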

Values without a mark were called inactive. Records with an inconclusive call do not appear. The source made the active and inactive calls. Unless noted, calls follow the shape of the dose curve; as a rule, active = well fitted curve in the direction sought with a large enough effect in the repeat runs; inconclusive = weak or mixed curves; inactive = no such curve, though single readings can be large; an effect the other way counts as inactive or inconclusive.
% is scaled to controls: 0 for no effect and ±100 for the full control effect.

Take `CCC(C)(C)C1CCC(=O)CC1`: the result in assay [1], in assay [2], in [3], in assay [4], in [6] and in assay [7] was inactive. The compound was called inactive in assay [8] and in [9]. Moreover, the Potency entry in assay [5] is “inactive”.
Turning to `CCC(=O)c1ccc(O)cc1`, the outcome in assay [1], in assay [2], in [3], in assay [4], in [6] and in assay [7] was inactive. The result in assay [8] and in assay [9] was inactive.
Take `CC(C)=CC(C)(C)C`: the result in [1], in assay [2], in assay [4], in assay [6], in assay [7] and in assay [8] was inactive. For the same compound, in assay [9], the call was inactive. The Potency entry in [10] was “inactive”.
On to `OC(CCN1CCCCC1)(c1ccccc1)c1ccccc1`, for which the result in assay [1], in assay [3], in assay [4], in [6], in assay [7] and in [8] was inactive. In addition, the compound was called inactive in [9]. In assay [10], the Potency entry is “inactive”.
Regarding `CCCCCCCCC(=O)OCC`, the result in assay [1], in assay [3], in [4], in assay [6], in [7] and in assay [8] was inactive. For the same compound, the result in [9] was inactive. Besides, the Potency entry in assay [10] and in assay [5] was “inactive” in each case.
Regarding `CC(C)COC(=O)CC(C(=O)OCC(C)C)S(=O)(=O)O` (stereo not drawn), the result in assay [1], in assay [3], in [4], in assay [6], in assay [7] and in assay [8] was inactive. Moreover, the call in assay [9] was inactive. In assay [10], the Potency entry was “inactive”.
Regarding `O=C(O)c1ccccc1C(=O)OCc1ccccc1`, the outcome in [1], in [3], in assay [4], in assay [6], in [7] and in [8] was inactive. The compound was classed as inactive in [9]. Moreover, the Potency result in [10] is “inactive”.
Turning to `CC1=NN(c2ccc(S(=O)(=O)O)cc2)C(=O)C1N=Nc1ccccc1` (stereo not drawn), the outcome in [1], in assay [2], in assay [4], in assay [6], in assay [7] and in assay [8] was inactive. For the same compound, the compound was classed as inactive in assay [9].
`O=C(Nc1cccc(C2=NCCN2)c1)Nc1cccc(C2=NCCN2)c1`: the outcome in assay [1], in assay [3], in [4], in [6], in assay [7] and in assay [8] was inactive. Besides, the call in assay [9] was inactive. Also, the Potency result in [10] and in assay [5] was “inactive” each time.
Consider `CCCCCCCCCCCCCCCCI`, for which the outcome in [1], in [2] and in assay [4] was inactive. Moreover, the Potency entry in assay [5] is “inactive”. For the same compound, the fluorescence, relative to Rose Bengal in assay [6] was 0.0421% [at 18.6 µM]. The fluorescence, % of fluorescein control in assay [7] was -0.0199% [at 18.6 µM]. In addition, the fluorescence, % of triamterene in assay [8] was 0.0613% [at 18.6 µM]. For the same compound, the fluorescence, % of fluorescent control in assay [9] is 0.21% [at 18.6 µM].
Take `NS(=O)(=O)c1cc2c(cc1Cl)NC(C(Cl)Cl)NS2(=O)=O` (stereo not drawn): the outcome in assay [1] and in assay [3] was inactive. Moreover, the Potency result in assay [10] was “inactive”. Also, in assay [6], the fluorescence, relative to Rose Bengal was 0.314% [at 18.6 µM]. Also, the fluorescence, % of fluorescein control in [7] is 0.136% [at 18.6 µM]. For the same compound, the fluorescence, % of triamterene in [8] is -0.178% [at 18.6 µM]. Also, in [9], the fluorescence, % of fluorescent control is -0.0605% [at 18.6 µM].
`CN[C@@H]1[C@H](O)[C@H](NC)[C@H]2O[C@@]3(O)C(=O)C[C@@H](C)O[C@H]3O[C@@H]2[C@H]1O`: the outcome in [1], in assay [3] and in assay [4] was inactive. Moreover, the Potency result in assay [10] and in assay [5] was “inactive” in each case. Further, the fluorescence, relative to Rose Bengal in [6] was -0.0467% [at 18.6 µM]. For the same compound, in assay [7], the fluorescence, % of fluorescein control is -0.162% [at 18.6 µM]. Further, the fluorescence, % of triamterene in [8] was -0.0174% [at 18.6 µM]. In addition, the fluorescence, % of fluorescent control in [9] was 0.0398% [at 18.6 µM].
`O=C(CN1CCN(Cc2ccc3c(c2)OCO3)CC1)N1c2ccccc2Sc2ccccc21`: the outcome in assay [1], in assay [3], in [4], in assay [6], in assay [7] and in [8] was inactive. The outcome in assay [9] was inactive. The Potency entry in [10] and in [5] was “inactive” each time.
On to `CCN(Cc1cccc(S(=O)(=O)O)c1)c1ccccc1`, for which the result in assay [1], in assay [2], in [4], in [6], in assay [7] and in assay [8] was inactive. Also, the compound was classed as inactive in assay [9].
As to `c1ccc(CNc2ncnc3nc[nH]c23)cc1`, the result in assay [1], in assay [3], in assay [4], in [6], in assay [7] and in assay [8] was inactive. Besides, in [9], the compound was classed as inactive. The Potency entry in assay [10] was “inactive”. Also, the Potency in assay [5] is 54.5 µM (active).
For the compound `Cc1cc(C)cc([N+](=O)[O-])c1`, the result in assay [1], in assay [3], in [4], in assay [6], in assay [7] and in assay [8] was inactive. Further, the compound was called inactive in assay [9]. Moreover, the Potency result in assay [10] and in assay [5] was “inactive” each time.
Regarding `NC(=O)NC(=O)Cc1ccccc1`, the outcome in assay [1], in [3], in assay [4], in assay [6], in assay [7] and in assay [8] was inactive. Further, in assay [9], the outcome was inactive. In addition, in [5], the Potency entry is “inactive”.
As for `CC(=O)/C=C/c1ccco1`, the outcome in assay [1], in assay [2], in assay [4], in [6], in assay [7] and in assay [8] was inactive. Also, in assay [9], the compound was called inactive. For the same compound, the Potency result in [5] is “inactive”.
